Bioassay records (PubChem BioAssay)
Most compounds without a hit are left out; they make up all but 5.7% or so of the library.
Myeloid diff 2: compounds promoting myeloid differentiation; calls only at 10 µM; 1% of 360,000 active; ER-HoxA9 myeloid progenitors, lysozyme-GFP differentiation, flow cytometry;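 active means normalized GFP-positive differentiation at or above the plate's own cutoff, the solvent-only control mean plus 3 SD; inconclusive means no clear call, values can overlap the other calls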;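 further: cells exposed to compound for four days before flow analysis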
NR3A LBD binder: modulators (binders) of human NR3A ligand-binding domain; 2.5% of 340,000 active; Tm shift relative to glycine control, % at 25 µM; AID 1259313; NR3A LBD differential scanning fluorimetry, Tm shift; 0% = protein alone, 100% = glycine-bound protein;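 active means melting temperature shift of at least 10% of the positive control shift, at one fixed dose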
MPTP inh: inhibitors of mitochondrial permeability transition pore | isolated mouse mitochondria, Ca2+ swelling absorbance, 30 min | 1.4% of 360,000 active | inhibition, % at 10 µM;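 active means inhibition of 50% or more, scaled per plate between neutral and stimulator controls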;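 further: 0% = DMSO wells given calcium and 100% = 1 mM EGTA wells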
rCAG binder: binds r(CAG) RNA repeats. r(CAG) RNA repeat, TO-PRO-1 dye displacement fluorescence. inhibition, % at 3 µM. 1.3% of 370,000 active;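 active means inhibition above the plate cutoff, the mean of all test compounds on that plate plus 3 SD, cut at about 35% in these data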;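 further: 0% = DMSO alone and 100% = 100 µM mitoxantrone as full dye displacement; higher means more dye released from RNA so lower well fluorescence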
FAS TE block: blocks the thioesterase domain of human fatty acid synthase; inhibition, % at 15 µM; recombinant FAS-TE, OMFH fluorogenic substrate, fluorescence endpoint; P49327; 0.67% of 360,000 active;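 active means compounds whose normalised, plate-corrected inhibition of enzyme fluorescence in the single-dose primary screen is 50% or more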;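 further: 0% = DMSO with enzyme and 100% = substrate without enzyme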
Starred values were filed as active, the others as inactive; i = inactive; u = inconclusive; x = no result shown; + = active, no number; ! = not confirmed by another sample.

SMILES	Myeloid diff 2	NR3A LBD binder	MPTP inh	rCAG binder	FAS TE block
Cc1cc(N2CCN(CC(C)(C)O)C[C@H]2C)ccc1N1CCN(Cc2ccccc2)[C@@H](C)C1	x	x	x	5	x
Oc1ccc(Cl)cc1-c1cc(-c2ccco2)[nH]n1	i	11*	0	26	15
CCN(CC)C(=O)[C@H]1C[C@@H]2[C@H](C[C@@H](c3ccccc3)[C@H]1C)N(c1ccc(F)cc1)C(=O)N2C/C=C(\C)CCC=C(C)C	x	x	x	7	x
CSc1nc(COC(=O)NC(C)C)c(COC(=O)NC(C)C)n1Cc1ccccc1	i	x	0	-1	0
CC(=O)Nc1ccc(-c2cc(-c3ccc(NC(C)=O)cc3)nc(-c3ccc(NC(C)=O)cc3)n2)cc1	i	5	10	-9	-9
O=C(COc1ccc([N+](=O)[O-])cc1)Nc1ccc2c(c1)nc1n2CCOC1	+	-1	-2	-2	4
On1cnnc1-c1ccccc1	i	11*	3	0	-6
COc1ccc(S(=O)(=O)N(C)CC(=O)NC2CCCCC2)cc1Cl	i	11*	-1	-6	-3
CSc1ccc(/C=C(/NC(=O)c2ccccc2)C(=O)NCCN2CCOCC2)cc1	i	2	0	-7	-4
CCOC(=O)c1sc(NC(=O)c2cccc(S(=O)(=O)N3CCN(C)CC3)c2)cc1C	i	-8	1	10	-10
COc1ccc([C@H]2CC(=O)C=C(c3cc(OC)ccc3OC)C2)cc1	+	1	0	-5	25
O=C1CCCc2oc3c(cc(NS(=O)(=O)c4ccc5c6c(cccc46)C(=O)N5)c4ccccc43)c21	i	4	3	46*	20
O=C(NCCNc1ccc([N+](=O)[O-])cc1)c1ccc(Cl)cc1	i	13*	1	1	10
CC(C)CN1C(=S)SC(C)(C)C1n1oc(=O)n(-c2ccccc2)c1=O (stereo not given)	i	-4	15	-3	21
Cc1cc(=O)n(CCO)c(O)c1C#N	i	-3	-1	-2	-4
Cc1cccc(NS(=O)(=O)c2ccc(C(=O)N3CCCC3)cc2)c1C	i	19*	2	-2	-5
COCCCNC(=O)c1c(N)n(/N=C/c2cccs2)c2nc3ccccc3nc12	i	1	-4	3	-1
COc1ccc(Cc2nnc(SCC(=O)c3ccc4c(c3)NC(=O)CO4)o2)cc1	i	2	0	1	-6
COC(=O)c1ccccc1NC(=O)CSc1nncn1-c1cccnc1	i	0	0	3	-5
Nc1ccc2sc(N)nc2c1	+	-2	-1	-3	-4
CCOC(=O)Cn1nc(C)c(NC(=O)COc2ccccc2[N+](=O)[O-])c1C	i	0	0	-3	-3
O=C(Nc1ccc(S(=O)(=O)N2CCOCC2)cc1)c1ccc(Br)o1	i	26*	1	-1	1
CCN1C(=O)C(=O)N(CC(=O)c2cc(C)n(C3CC3)c2C)C1=O	i	-1	-1	0	-4
Fc1ccc(NC(=S)NCCN2CCOCC2)cc1	i	-1	-1	-2	-2
CCOC(=O)c1cnc2ccc(OCC)cc2c1N(C)Cc1ccccc1	i	11*	5	-2	26
SMILES	Myeloid diff 2	NR3A LBD binder	MPTP inh	rCAG binder	FAS TE block
O=C(NCc1ccco1)c1ccc(COCC(F)(F)C(F)F)cc1	i	2	3	41*	-4
C=CCN1C(=O)[C@@H](CC(=O)NCc2ccc(C)o2)[C@]2(C(=O)OCC)CCCCC/C=C/12	x	x	x	3	x
O=C(Nc1ccc(S(=O)(=O)N2CCCC2)cc1)c1ccc(Br)o1	i	1	-1	1	2
Fc1cccc2sc(Nc3nc4ccccc4s3)nc12	i	28*	39	14	-4
COc1ccc(C(=O)N/N=C/c2c[nH]c3ccccc23)cc1	i	37*	-1	2	-5
c1cncc(-c2nc(-c3cccs3)cs2)c1	+	0	0	-2	-5
COc1cccc(CNc2ccc(S(N)(=O)=O)cc2)c1OCc1ccccc1F	i	2	14	4	6
CC(=O)c1ccc(NC(=O)NC2CC(=O)N(c3ccc4c(c3)OCCO4)C2)cc1 (stereo not given)	i	14*	0	-1	-7
COc1cc(F)cc(-c2ccc3c(c2)c(-c2cccs2)c(-c2cc(OC)cc(OC)c2)n3C)c1	i	0	1	10	25
S=C(Nc1ccc(Cl)cc1Cl)Nc1ccccc1Oc1ccccc1	i	2	34	x	18
CN1CCc2cccc3c2[C@H]1Cc1ccc(O)c(O)c1-3	i	12*!	0	13	-2
COc1ccc(N/C=C/C(=O)c2cc(OC)c(OC)c(OC)c2)cc1	u	30*	2	-5	10
O=C(CSc1ccccc1)Nc1ccc(S(=O)(=O)Nc2ncccn2)cc1	i	-1	-2	2	-4
O=C(CSc1nnc(-c2cccnc2)n1Cc1ccco1)Nc1ccc(Cl)c(Cl)c1	x	x	x	6	x
CC(C)Cn1c(=O)c(C(=O)Nc2cnccn2)c(O)c2ccccc21	i	1	13	2	2
COc1cc(C(=O)N/N=C/c2ccc3c(c2)c2ccccc2n3C)ccc1O	i	38*	0	25	2
COc1cccc(NC(=O)c2ccccc2-c2nc(-c3ccc(Cl)cc3)no2)c1	i	16*	4	3	22
CCOc1ccc(NC(=O)Nc2cc(-c3ccccc3)sc2C(=O)OC)cc1	i	21*	4	3	34
COC(=O)CSc1nnc(-c2ccc(NS(=O)(=O)c3ccc(C)c(C)c3)cc2)o1	x	x	x	17	x
Cc1ccc(C(=O)Nc2ccc(Cl)cn2)cc1S(=O)(=O)N1CCOCC1	i	19*	-3	3	4
COc1ccc2nc3oc(C(=O)Nc4ccc(OC)c(OC)c4)cc3cc2c1	i	17*	3	0	-6
Nc1ccc2nc(SCc3ccc([N+](=O)[O-])cc3)sc2c1	i	-3	0	x	18
CCN(CC(=O)Nc1ccc(NC(C)=O)cc1)C(=O)/C=C/c1cn(-c2ccccc2)nc1-c1ccc(F)cc1	i	14*	1	7	39
Cc1onc(-c2c(F)cccc2Cl)c1C(O)c1ccc(F)cc1 (stereo not given)	i	11*	2	-3	5
O=C(CCS(=O)(=O)c1ccccc1)Nc1nc(-c2cccs2)cs1	+	3	-1	9	9
CCc1cccc(NC(=O)c2ccc(NS(=O)(=O)c3c(C)noc3C)cc2)c1	i	29*	0	26	-1
